The experiment deals with thyroid hormone receptor (endogenous TRα and TRβ). The arrangement: species or system GH3-TRE-Luc (rat pituitary); GH3-TRE-Luc luciferase reporter transactivation, agonist mode, qHTS; RXR ligands can also activate indirectly.

Like-named read-outs stand apart in the source and are kept apart here. The full ranking holds about 7,300 compounds; the median of “AC50” is about 90,000 nM, and the lowest 2% start at about 20,000 nM. This is one part of the list.

With `O=C(O)Cc1cc(I)c(Oc2ccc(O)c(I)c2)c(I)c1` [Tiratricol], the AC50 (read-out: TR_LUC_GH3_Agonist_AC50, agonist mode, primary qHTS, 24 h) turned out to be 0.000154 µM.

On to `Cc1ccc(O)cc1` [Cresol], for which the AC50 (read-out: TR_LUC_GH3_Agonist_AC50, agonist mode, primary qHTS, 24 h, TR_LUC_GH3_Agonist_AC50 (uM)) worked out at 25 µM.

For the origin of these results see publication PMC6792352, “Limited Chemical Structural Diversity Found to Modulate Thyroid Hormone Receptor in the Tox21 Chemical Library” (Environmental Health Perspectives, 2019).
